The values that follow come from ChEMBL document CHEMBL3988442, “University of Dundee, Small-Polar-MMV Screening Library” (2021).

For some of these results: Entries with a potency or affinity are not part of this list.

Design in all cases: scale not given: direction of the effect not stated beside the values
Assay [1] deals with Protein translocase subunit SecA (Escherichia coli (strain K12)) (UniProt P10408). In words: Assay to Identify E. coli SecA ATPase Inhibitors. It counts as functional. To be noted: 30 µM.
In assay [2] the target is T1, Ubiquitin-activating enzyme e1, putative (Leishmania donovani (strain BPK282A1)) (UniProt E9BSI1).
T1 sequence (whole entry): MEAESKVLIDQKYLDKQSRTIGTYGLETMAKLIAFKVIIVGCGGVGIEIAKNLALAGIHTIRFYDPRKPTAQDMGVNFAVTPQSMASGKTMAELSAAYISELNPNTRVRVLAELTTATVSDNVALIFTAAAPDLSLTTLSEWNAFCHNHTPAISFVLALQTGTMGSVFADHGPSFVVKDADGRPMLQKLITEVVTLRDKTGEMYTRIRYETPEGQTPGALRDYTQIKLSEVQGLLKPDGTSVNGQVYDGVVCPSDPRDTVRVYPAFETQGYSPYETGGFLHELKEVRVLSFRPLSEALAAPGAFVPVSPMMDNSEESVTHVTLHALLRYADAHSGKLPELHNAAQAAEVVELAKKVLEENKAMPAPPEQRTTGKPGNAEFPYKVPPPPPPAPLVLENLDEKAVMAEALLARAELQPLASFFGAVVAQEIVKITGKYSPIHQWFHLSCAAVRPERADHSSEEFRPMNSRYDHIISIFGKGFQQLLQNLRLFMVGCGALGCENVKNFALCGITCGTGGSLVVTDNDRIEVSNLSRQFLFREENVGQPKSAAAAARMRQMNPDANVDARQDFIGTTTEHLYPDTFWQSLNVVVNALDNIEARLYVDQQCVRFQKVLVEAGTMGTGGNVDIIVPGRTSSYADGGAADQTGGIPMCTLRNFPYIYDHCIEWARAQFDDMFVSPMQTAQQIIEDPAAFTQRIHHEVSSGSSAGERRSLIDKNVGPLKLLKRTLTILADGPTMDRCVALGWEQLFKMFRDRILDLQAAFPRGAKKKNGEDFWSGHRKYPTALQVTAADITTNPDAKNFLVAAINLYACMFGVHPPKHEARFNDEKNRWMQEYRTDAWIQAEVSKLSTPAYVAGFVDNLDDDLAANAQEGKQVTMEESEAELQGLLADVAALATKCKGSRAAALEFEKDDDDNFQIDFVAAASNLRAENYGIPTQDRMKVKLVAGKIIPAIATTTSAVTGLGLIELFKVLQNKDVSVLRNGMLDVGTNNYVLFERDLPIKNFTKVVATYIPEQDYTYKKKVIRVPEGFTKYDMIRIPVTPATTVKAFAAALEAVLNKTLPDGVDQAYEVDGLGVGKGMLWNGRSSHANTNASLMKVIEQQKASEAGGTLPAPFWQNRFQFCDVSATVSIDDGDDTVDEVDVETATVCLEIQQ
Description: Leishmania donovani Ubiquitin Activating Enzyme (LdE1). The class given is functional. To be noted: 30 µM.

Assay [3] concerns the target AMP-activated protein kinase, AMPK (Homo sapiens) (UniProt P54646+O43741+P54619+Q9UGJ0+Q9Y478+Q13131+Q9UGI9). Description: AMP-dependent Kinase enzyme assay. An in vitro enzyme assay that detects ADP turnover that is directly proportional to AMPK activity. This uses naive AMPK that is activated during the assay with MK-8722. It counts as functional. To be noted: 30 µM.

In assay [4] the target is Sialic acid-binding Ig-like lectin 9 (Homo sapiens) (UniProt Q9Y336). Description: Hs-Siglec9 ALPHAscreen SOP 20170721. As to conditions: 10 µM.
The next assay has as its system Trypanosoma cruzi. In words: Trypanosoma cruzi phosphomannomutase and mannose-1-phosphate guanylyltransferase assay. To be noted: 10 µM. The class given is functional.
For assay [5], the target named is T2, Arginase-2, mitochondrial (Homo sapiens) (UniProt P78540).
T2 sequence (whole entry): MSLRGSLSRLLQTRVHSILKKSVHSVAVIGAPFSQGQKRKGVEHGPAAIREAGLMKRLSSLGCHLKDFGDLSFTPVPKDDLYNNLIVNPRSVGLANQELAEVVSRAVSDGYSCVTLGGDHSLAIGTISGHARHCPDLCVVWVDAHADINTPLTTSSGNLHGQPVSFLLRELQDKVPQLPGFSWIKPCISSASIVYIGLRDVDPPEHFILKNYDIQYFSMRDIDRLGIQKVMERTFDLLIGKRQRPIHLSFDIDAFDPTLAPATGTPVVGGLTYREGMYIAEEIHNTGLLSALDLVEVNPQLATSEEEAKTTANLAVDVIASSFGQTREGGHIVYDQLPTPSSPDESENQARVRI
In words: in vitro enzyme assay to detect the production of urea directly proportional to the activity of Arginase II. Also: in the data most compounds retested in dose-response had high values. It counts as functional. As to conditions: 33.3 µM.

In assay [6] the target is T3, Proteasome subunit beta (Trypanosoma cruzi) (UniProt O96673).
T3 sequence (whole entry): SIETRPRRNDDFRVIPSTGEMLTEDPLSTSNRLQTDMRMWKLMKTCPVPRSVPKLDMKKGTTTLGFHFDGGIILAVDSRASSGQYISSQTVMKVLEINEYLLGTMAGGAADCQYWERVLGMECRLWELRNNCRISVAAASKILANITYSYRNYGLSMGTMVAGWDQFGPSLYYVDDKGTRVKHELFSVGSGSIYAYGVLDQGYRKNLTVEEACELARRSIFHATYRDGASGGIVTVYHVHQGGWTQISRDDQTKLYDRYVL
Description: Trypanosoma cruzi proteasome chymotrypsin-like activity (TcProtChymo) assay. Also: in the data most compounds retested in dose-response had high values. It counts as functional. As to conditions: 9.37 µM.

For another assay, the species on record is Homo sapiens. In words: To identify inhibition of the IFN signalling (Jak-Stat) pathway via expression of an eGFP reporter gene under the control of an IFN-stimulated response element (ISRE) containing MxA promoter. The class given is functional. To be noted: 30 µM.
Assay [7] concerns the target T4, Tyrosyl-tRNA synthetase, putative (Trypanosoma cruzi (strain CL Brener)) (UniProt Q4DSP6).
T4 sequence (whole entry): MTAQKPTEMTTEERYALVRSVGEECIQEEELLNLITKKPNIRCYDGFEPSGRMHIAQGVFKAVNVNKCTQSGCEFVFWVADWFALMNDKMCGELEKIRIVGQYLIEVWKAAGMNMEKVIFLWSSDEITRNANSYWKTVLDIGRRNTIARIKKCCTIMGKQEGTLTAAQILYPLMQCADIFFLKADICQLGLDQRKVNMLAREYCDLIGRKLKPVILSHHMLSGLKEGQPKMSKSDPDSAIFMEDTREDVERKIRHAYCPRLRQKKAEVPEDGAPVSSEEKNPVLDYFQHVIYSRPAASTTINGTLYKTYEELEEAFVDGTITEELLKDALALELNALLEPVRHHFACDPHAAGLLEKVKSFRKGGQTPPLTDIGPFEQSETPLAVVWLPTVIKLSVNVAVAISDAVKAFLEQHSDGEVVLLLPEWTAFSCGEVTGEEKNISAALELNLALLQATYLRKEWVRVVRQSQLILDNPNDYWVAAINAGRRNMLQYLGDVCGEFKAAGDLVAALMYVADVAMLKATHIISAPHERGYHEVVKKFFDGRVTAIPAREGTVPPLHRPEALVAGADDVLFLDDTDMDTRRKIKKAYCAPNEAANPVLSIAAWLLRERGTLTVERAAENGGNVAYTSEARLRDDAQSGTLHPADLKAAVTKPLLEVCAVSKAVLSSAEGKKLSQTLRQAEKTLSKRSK
In words: Trypanosoma cruzi tyrosyl tRNA synthetase (TcYRS) _High Tyrosine SOP. Also: in the data most compounds retested in dose-response had high values. To be noted: 30 µM. The class given is functional.

Assay [8] addresses T4, Tyrosyl-tRNA synthetase, putative (Trypanosoma cruzi (strain CL Brener)). Description: Trypanosoma cruzi tyrosyl tRNA synthetase (TcYRS) SOP. It counts as functional. To be noted: 30 µM.
Assay [9] deals with Chromo domain-containing protein 1 (Saccharomyces cerevisiae (strain ATCC 204508 / S288c) (Baker's yeast)) (UniProt P32657). Description: ScCHD-1 Enzyme Inhibition Assay. Also: in the data most compounds retested in dose-response had high values. As to conditions: 30 µM. The class given is functional.
Chain of Chromo domain-containing protein 1 (Saccharomyces cerevisiae (strain ATCC 204508 / S288c) (Baker's yeast)) (P32657 whole entry, the tested form may be a part): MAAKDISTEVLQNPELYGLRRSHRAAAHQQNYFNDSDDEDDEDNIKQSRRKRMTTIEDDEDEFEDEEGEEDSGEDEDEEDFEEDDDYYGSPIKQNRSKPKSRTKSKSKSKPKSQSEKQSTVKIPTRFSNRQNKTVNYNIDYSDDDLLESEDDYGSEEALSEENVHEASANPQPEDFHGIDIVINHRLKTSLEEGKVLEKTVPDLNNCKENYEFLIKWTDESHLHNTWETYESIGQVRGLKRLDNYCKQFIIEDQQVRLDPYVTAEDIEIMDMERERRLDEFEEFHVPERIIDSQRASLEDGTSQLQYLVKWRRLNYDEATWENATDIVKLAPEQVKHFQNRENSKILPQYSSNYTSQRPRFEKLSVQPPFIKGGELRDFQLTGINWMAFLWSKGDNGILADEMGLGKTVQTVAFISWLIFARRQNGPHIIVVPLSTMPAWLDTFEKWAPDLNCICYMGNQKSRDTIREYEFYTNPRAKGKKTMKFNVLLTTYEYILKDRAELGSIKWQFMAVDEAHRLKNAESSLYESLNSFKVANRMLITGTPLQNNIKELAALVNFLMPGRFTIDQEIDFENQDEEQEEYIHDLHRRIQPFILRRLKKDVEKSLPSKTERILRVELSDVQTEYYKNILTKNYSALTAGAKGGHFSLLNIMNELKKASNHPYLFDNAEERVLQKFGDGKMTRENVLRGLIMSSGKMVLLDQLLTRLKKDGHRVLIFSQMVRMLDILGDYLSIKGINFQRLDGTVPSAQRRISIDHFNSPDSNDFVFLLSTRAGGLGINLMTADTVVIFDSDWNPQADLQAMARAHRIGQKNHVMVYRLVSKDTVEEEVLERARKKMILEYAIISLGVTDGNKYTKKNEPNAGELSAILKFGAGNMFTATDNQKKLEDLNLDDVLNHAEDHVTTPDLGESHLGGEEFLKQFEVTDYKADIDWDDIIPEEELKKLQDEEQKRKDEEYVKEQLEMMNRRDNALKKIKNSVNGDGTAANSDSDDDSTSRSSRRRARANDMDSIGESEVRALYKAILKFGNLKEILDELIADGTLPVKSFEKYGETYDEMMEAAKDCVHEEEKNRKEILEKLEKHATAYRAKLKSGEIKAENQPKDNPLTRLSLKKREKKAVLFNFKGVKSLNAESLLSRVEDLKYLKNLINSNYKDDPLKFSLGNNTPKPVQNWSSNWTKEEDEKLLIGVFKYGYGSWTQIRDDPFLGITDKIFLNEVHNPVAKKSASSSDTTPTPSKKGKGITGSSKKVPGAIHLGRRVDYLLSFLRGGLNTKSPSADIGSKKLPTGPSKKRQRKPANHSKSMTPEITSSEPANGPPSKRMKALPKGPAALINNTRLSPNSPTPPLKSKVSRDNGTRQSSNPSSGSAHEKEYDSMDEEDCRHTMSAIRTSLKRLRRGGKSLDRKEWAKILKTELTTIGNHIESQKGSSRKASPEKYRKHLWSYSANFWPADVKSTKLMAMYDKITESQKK

Chain of Sialic acid-binding Ig-like lectin 9 (Homo sapiens) (Q9Y336 whole entry): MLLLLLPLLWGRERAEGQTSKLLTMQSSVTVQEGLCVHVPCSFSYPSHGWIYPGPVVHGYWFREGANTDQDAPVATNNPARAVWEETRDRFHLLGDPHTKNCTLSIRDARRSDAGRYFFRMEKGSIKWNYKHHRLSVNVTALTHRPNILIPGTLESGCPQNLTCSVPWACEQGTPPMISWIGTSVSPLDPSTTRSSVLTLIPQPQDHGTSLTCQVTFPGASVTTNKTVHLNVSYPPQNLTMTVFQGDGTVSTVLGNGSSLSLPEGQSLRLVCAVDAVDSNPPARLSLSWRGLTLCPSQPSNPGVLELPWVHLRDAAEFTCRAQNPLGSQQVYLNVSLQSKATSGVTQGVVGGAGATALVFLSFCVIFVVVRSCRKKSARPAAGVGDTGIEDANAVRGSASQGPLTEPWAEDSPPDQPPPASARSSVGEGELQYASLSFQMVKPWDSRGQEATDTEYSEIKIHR
Chain of Protein translocase subunit SecA (Escherichia coli (strain K12)) (P10408 whole entry): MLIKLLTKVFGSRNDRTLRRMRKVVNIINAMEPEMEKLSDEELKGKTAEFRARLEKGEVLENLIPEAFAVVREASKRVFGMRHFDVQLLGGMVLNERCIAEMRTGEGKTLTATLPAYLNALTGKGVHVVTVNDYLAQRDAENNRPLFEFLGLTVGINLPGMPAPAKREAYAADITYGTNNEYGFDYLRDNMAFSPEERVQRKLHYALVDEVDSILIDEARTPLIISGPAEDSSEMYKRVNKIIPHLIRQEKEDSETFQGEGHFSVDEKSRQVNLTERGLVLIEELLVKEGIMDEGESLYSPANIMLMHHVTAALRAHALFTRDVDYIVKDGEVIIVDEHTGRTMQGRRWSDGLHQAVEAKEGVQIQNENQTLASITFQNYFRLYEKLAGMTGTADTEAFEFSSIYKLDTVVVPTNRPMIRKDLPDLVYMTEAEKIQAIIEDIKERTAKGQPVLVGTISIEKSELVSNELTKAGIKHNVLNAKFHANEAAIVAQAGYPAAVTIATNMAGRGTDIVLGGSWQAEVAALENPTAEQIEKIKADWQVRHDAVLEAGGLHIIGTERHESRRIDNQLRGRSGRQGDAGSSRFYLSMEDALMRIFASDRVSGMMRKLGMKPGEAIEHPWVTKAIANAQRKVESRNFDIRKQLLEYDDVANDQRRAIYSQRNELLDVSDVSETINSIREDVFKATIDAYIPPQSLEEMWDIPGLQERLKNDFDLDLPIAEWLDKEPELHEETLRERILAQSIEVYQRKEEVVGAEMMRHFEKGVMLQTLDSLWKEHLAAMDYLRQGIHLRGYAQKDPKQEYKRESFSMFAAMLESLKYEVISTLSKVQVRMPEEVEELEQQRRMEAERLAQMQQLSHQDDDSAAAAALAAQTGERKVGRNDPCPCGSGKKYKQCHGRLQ

With `CN(C)C(=O)c1ccc2c(c1)N(C)C(CC(=O)NC(C)(C)CO)CO2` (stereo not drawn), the Percent Effect in assay [1] was -8.01%; in [2], -4.17%; in [3], -3.33%; in [4] it was 3.27%; in the assay on Trypanosoma cruzi it was -2.82%; in assay [5], -2.21%. The Percent Effect was 10.7% in [6]; -2.49% in the assay filed under Homo sapiens; -2.1% in [7]; -5.13% in assay [8]; 0.823% in assay [9].

For the molecule `c1coc(CN2C[C@H](OCC3CCOCC3)[C@H]3COC[C@H]32)c1`, the Percent Effect was -3.71% in assay [1]; 8.11% in [2]; 6.46% in assay [3]; -3.04% in assay [4]; -3.23% in the assay on Trypanosoma cruzi; -0.955% in assay [5]. Besides, the Percent Effect in [6] came out at 15.3%; in the assay filed under Homo sapiens, 13.1%; in [7] it was 0%; in assay [8], 12.8%; in assay [9], 1.07%.

Consider `O=C(Nc1ccc(F)cc1)N1C[C@H]2C[C@H](C(=O)N3CCOCC3)[C@@H](C1)O2`, for which the Percent Effect in [1] is -1.74%; in assay [2] it was 7.79%; in assay [3], 3.92%; in [4], 3.78%; in the assay on Trypanosoma cruzi, 0.493%; in assay [5] it was 4.52%. Besides, the Percent Effect in assay [6] was 2.44%; in the assay filed under Homo sapiens, 29.3%; in [7], 4.23%; in [8] it was 14.1%; in assay [9] it was -6.94%.

With `CC[C@@H]1N(CC2CC2)CCC[C@]12CCC(=O)N2CCOC`, the Percent Effect is -3.03% in assay [1]; 8% in assay [2]; 5.19% in [3]; 4.35% in assay [4]; 0.772% with Trypanosoma cruzi; -53.9% in assay [5]. The Percent Effect in assay [6] was 5.47%; in the assay filed under Homo sapiens it was -8.94%; in assay [7], 5.21%; in assay [8], 0%; in [9] it was -4.58%.

As for `Cc1cc(OCC(=O)NC(C)c2ccc(N3CCOCC3)cc2)no1` (stereo not drawn), the Percent Effect in assay [1] was -4.84%; in assay [2] it was 18.2%; in assay [3], -0.141%; in assay [4], 11.2%; in the assay on Trypanosoma cruzi it was 5.61%; in [5], -89.7%. The Percent Effect in [6] was 8.15%; in the assay listed under Homo sapiens, -3.73%; in [7], 3.23%; in assay [8] it was 13.6%; in [9], -6.7%.

For `c1ccc(Cn2cccn2)c(CNCC2CNc3ccnn3C2)c1` (stereo not drawn), the Percent Effect in assay [1] was -5.51%; in assay [2], 10.4%; in assay [3], -9.17%; in assay [4], 10.9%; in the assay on Trypanosoma cruzi it was 13.5%; in [5] it was -4.63%. Moreover, the Percent Effect in assay [6] was 13.3%; in the assay filed under Homo sapiens, 3.57%; in assay [7] it was 16.5%; in assay [8], 21.9%; in [9], -11%.

`Cc1nccn1C1CCCN(C(=O)c2ccc(N3CCCC3)nn2)C1` (stereo not drawn): the Percent Effect in [1] is -4.79%; in assay [2], 10.5%; in assay [3], -5.31%; in assay [4], 8.97%; with Trypanosoma cruzi it was 1.59%; in assay [5] it was -0.719%. Further, the Percent Effect in assay [6] is -4.65%; in the assay filed under Homo sapiens, 2.56%; in assay [7], 4.43%; in assay [8] it was 11.1%; in assay [9], -6.5%.

Take `Cc1cccc(C(=O)NC2CCN(c3cnn(C)c3)C2=O)n1` (stereo not drawn): the Percent Effect was -4.94% in [1]; 16.2% in [2]; -3.39% in [3]; 24.3% in assay [4]; 7.33% in the assay with Trypanosoma cruzi; 23.6% in [5]. Also, the Percent Effect is 9.36% in assay [6]; -7.64% in the assay filed under Homo sapiens; 3.23% in assay [7]; 13.6% in assay [8]; -10.2% in assay [9].
